# Reference: the supplement of paper PMC9262897, “Low-cost anti-mycobacterial drug discovery using engineered E. coli” (Nature Communications, 2022)
# Where a name gives a salt, the structure may show the parent alone. ± gives the standard deviation of the averaged measurements.
# Columns and labels:
# Assay in all cases: growth (OD600 after 10 h); higher = more growth (less inhibition)
# [1] = system: E. coli TESEC Alr+ wild-type control; details: compound 0.1 mM; raw OD600 reference: median of DMSO wells 0.241, cell-free background 0.041
# Protocol: (§1)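 TESEC Mtb Alr E. coli, or the Alr+ wild-type control, in 384-well plates with Prestwick library compounds at 0.1 mM and 1% DMSO, across arabinose induction levels of 1E3 to 1E7 nM. Growth is read as OD600 after 10 h at 37 °C in triplicate biological replicates.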
# E. coli TESEC Mtb Alr [2] = details: compound 0.1 mM
# Protocol: as §1
# E. coli TESEC Mtb Asd = details: compound 0.1 mM
# Protocol: (§2)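 TESEC E. coli strains in which the native enzyme is deleted and replaced by arabinose-inducible Mtb Asd, DapB, CysH or TrpD, each grown in its selective medium. Strains were screened against the Prestwick library at 0.1 mM and 1% DMSO in 384-well format at low and high arabinose induction. Growth is read as OD600 after 10 h in triplicate.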
# E. coli TESEC Mtb DapB = details: compound 0.1 mM
# Protocol: as §2
# [3] = system: E. coli TESEC Alr+ wild-type control; details: compound 0.1 mM; raw OD600 reference: median of DMSO wells 0.49, cell-free background 0.052
# Protocol: (§3)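 TESEC Mtb Alr E. coli (ΔaraC ΔtolC ΔentC Δalr ΔdadX, arabinose-inducible Mtb Alr) or the Alr+ wild-type control strain, grown in defined M9-fructose medium without D-alanine in 96-well plates with Prestwick library compounds at 0.1 mM and 1% DMSO. Low Alr induction is 0.1 µM arabinose and high induction is 10 mM arabinose.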
# E. coli TESEC Mtb Alr [4] = details: compound 0.1 mM; remark: listed apart in the source
# Protocol: as §3
# [5] = arabinose 1000 nM, raw OD600 reference: median of DMSO wells 0.294, cell-free background 0.041
# [6] = arabinose 10000 nM, raw OD600 reference: median of DMSO wells 0.264, cell-free background 0.041
# [7] = arabinose 100000 nM, raw OD600 reference: median of DMSO wells 0.201, cell-free background 0.041
# [8] = arabinose 1000000 nM, raw OD600 reference: median of DMSO wells 0.193, cell-free background 0.041
# [9] = arabinose 10000000 nM, raw OD600 reference: median of DMSO wells 0.146, cell-free background 0.041
# [10] = arabinose induction (level): High, raw OD600 reference: median of DMSO wells 0.331, cell-free background 0.041
# [11] = arabinose induction (level): Low, raw OD600 reference: median of DMSO wells 0.417, cell-free background 0.041
# [12] = arabinose induction (level): High, raw OD600 reference: median of DMSO wells […], cell-free background 0.041
# [13] = arabinose induction (level): Low, raw OD600 reference: median of DMSO wells 0.227, cell-free background 0.041
# [14] = arabinose 100 nM, raw OD600 reference: median of DMSO wells 0.413, cell-free background 0.052
# [15] = arabinose 10000000 nM, raw OD600 reference: median of DMSO wells […], cell-free background 0.052
Structure (SMILES),growth [1],growth (E. coli TESEC Mtb Alr [2]; [5]),growth (E. coli TESEC Mtb Alr [2]; [6]),growth (E. coli TESEC Mtb Alr [2]; [7]),growth (E. coli TESEC Mtb Alr [2]; [8]),growth (E. coli TESEC Mtb Alr [2]; [9]),growth (E. coli TESEC Mtb Asd; [10]),growth (E. coli TESEC Mtb Asd; [11]),growth (E. coli TESEC Mtb DapB; [12]),growth (E. coli TESEC Mtb DapB; [13]),growth [3],growth (E. coli TESEC Mtb Alr [4]; [14]),growth (E. coli TESEC Mtb Alr [4]; [15])
CC(C)(C#N)c1cc(Cn2cncn2)cc(C(C)(C)C#N)c1 [Anastrozole],0.222 ± 0.0057,0.274 ± 0.0032,0.272 ± 0.0071,0.194 ± 0.009,0.183 ± 0.0054,0.13 ± 0.0054,0.339 ± 0.033,0.384 ± 0.038,0.194 ± 0.011,0.214 ± 0.028,0.483 ± 0.03,0.409 ± 0.0048,0.321 ± 0.016
Oc1c(Cl)cc(Cl)c(Cl)c1Cc1c(O)c(Cl)cc(Cl)c1Cl [Hexachlorophene],0.0444 ± 0.00067,0.04387 ± 0.00038,0.0445 ± 0.00086,0.04433 ± 0.00015,0.04387 ± 5.8e-05,0.0464 ± 0.0029,0.0582 ± 0.0021,0.0553 ± 0.004,0.0536 ± 0.0015,0.053 ± 0.00044,0.05693 ± 0.00042,0.063 ± 0.0035,0.0602 ± 0.0016
CCc1oc2ccccc2c1C(=O)c1cc(Br)c(O)c(Br)c1 [Benzbromarone],0.0407 ± 0.001,0.0448 ± 0.0076,0.0403 ± 0.00069,0.0421 ± 0.0019,0.03953 ± 0.00015,0.047 ± 0.0017,0.0473 ± 0.0012,0.0482 ± 0.002,0.0504 ± 0.0016,0.0491 ± 0.001,0.05037 ± 5.8e-05,0.0588 ± 0.0027,0.0513 ± 0.0023
NS(=O)(=O)c1cc(C(=O)O)c(NCc2ccco2)cc1Cl [Furosemide],0.244 ± 0.0029,0.303 ± 0.0075,0.2547 ± 0.00051,0.242 ± 0.024,0.18 ± 0.0021,0.148 ± 0.0056,0.353 ± 0.011,0.408 ± 0.054,0.181 ± 0.0028,0.194 ± 0.0081,0.613 ± 0.019,0.406 ± 0.012,0.353 ± 0.014
CNC(=C[N+](=O)[O-])NCCSCc1ccc(CN(C)C)o1 [Ranitidine hydrochloride],0.235 ± 0.0096,0.283 ± 0.015,0.252 ± 0.0043,0.203 ± 0.0086,0.179 ± 0.0036,0.1447 ± 0.0011,0.323 ± 0.037,0.455 ± 0.058,0.191 ± 0.011,0.234 ± 0.032,0.485 ± 0.064,0.408 ± 0.0097,0.338 ± 0.0081
NCCCC[C@H](N[C@@H](CCc1ccccc1)C(=O)O)C(=O)N1CCC[C@H]1C(=O)O [Lisinopril],0.257 ± 0.0039,0.304 ± 0.0053,0.251 ± 0.0067,0.213 ± 0.0063,0.177 ± 0.0033,0.159 ± 0.0064,0.35 ± 0.051,0.4 ± 0.031,0.212 ± 0.0046,0.316 ± 0.057,0.49 ± 0.035,0.41 ± 0.015,0.343 ± 0.0091
Cc1cnc(C(=O)NCCc2ccc(S(=O)(=O)NC(=O)NC3CCCCC3)cc2)cn1 [Glipizide],0.252 ± 0.0045,0.289 ± 0.0034,0.263 ± 0.0066,0.193 ± 0.019,0.183 ± 0.0084,0.141 ± 0.0039,0.341 ± 0.084,0.406 ± 0.029,0.199 ± 0.032,0.256 ± 0.042,0.506 ± 0.049,0.419 ± 0.0083,0.222 ± 0.025
COc1cccc2c1C(=O)c1c(O)c3c(c(O)c1C2=O)C[C@@](O)(C(=O)CO)C[C@@H]3O[C@H]1C[C@H](N)[C@H](O)[C@H](C)O1 [Doxorubicin hydrochloride],0.0471 ± 0.00081,0.0479 ± 0.0023,0.047 ± 0.002,0.0467 ± 0.00066,0.04497 ± 0.00012,0.0474 ± 0.0025,0.0664 ± 0.0059,0.0616 ± 0.0028,0.0535 ± 0.00072,0.0539 ± 0.001,0.05757 ± 0.00055,0.0599 ± 0.0035,0.0585 ± 0.00087
CCN(CC)CCNC(=O)COc1ccc(OC)cc1 [Mefexamide hydrochloride],0.24 ± 0.0042,0.285 ± 0.019,0.2683 ± 0.0018,0.196 ± 0.01,0.182 ± 0.0058,0.143 ± 0.0038,0.304 ± 0.1,0.411 ± 0.013,0.225 ± 0.041,0.227 ± 0.026,0.501 ± 0.067,0.421 ± 0.0097,0.343 ± 0.0047
CCCCCCCCCCCCCCCC[N+](C)(C)CCN(Cc1ccc(OC)cc1)c1ncccn1 [Thonzonium bromide],0.0453 ± 0.0014,0.08477 ± 0.00045,0.0958 ± 0.0043,0.0909 ± 0.0047,0.0447 ± 0.003,0.0932 ± 0.0021,0.0571 ± 0.0024,0.059 ± 0.0013,0.05637 ± 0.00046,0.0589 ± 0.002,0.0464 ± 0.00035,0.226 ± 0.15,0.112 ± 0.01
S=c1[nH]cnc2nc[nH]c12 [Mercaptopurine],0.062 ± 0.002,0.0619 ± 0.0038,0.0528 ± 0.0011,0.0694 ± 0.0044,0.0545 ± 0.0019,0.0747 ± 0.0012,0.176 ± 0.021,0.167 ± 0.01,0.202 ± 0.01,0.211 ± 0.004,0.234 ± 0.018,0.334 ± 0.017,0.113 ± 0.01
CCN(CC)C(=O)/C(C#N)=C/c1cc(O)c(O)c([N+](=O)[O-])c1 [Entacapone],0.0523 ± 0.00059,0.0552 ± 0.0036,0.0571 ± 0.00062,0.0534 ± 0.0015,0.0544 ± 0.00092,0.0482 ± 0.00026,0.142 ± 0.005,0.149 ± 0.029,0.138 ± 0.007,0.172 ± 0.0056,0.144 ± 0.02,0.195 ± 0.011,0.0695 ± 0.0028
CCOC(=O)[N-]c1c[n+](N2CCOCC2)no1 [Molsidomine],0.245 ± 0.0064,0.307 ± 0.0077,0.27 ± 0.0035,0.244 ± 0.048,0.182 ± 0.0019,0.166 ± 0.0027,0.305 ± 0.1,0.338 ± 0.084,0.207 ± 0.022,0.23 ± 0.02,0.562 ± 0.037,0.408 ± 0.014,0.313 ± 0.022
CN(CCCCCCCCCCN(C)C(=O)Oc1cccc([N+](C)(C)C)c1)C(=O)Oc1cccc([N+](C)(C)C)c1 [Demecarium bromide],0.04127 ± 0.00031,0.0415 ± 0.00053,0.03993 ± 5.8e-05,0.0453 ± 0.0065,0.03943 ± 0.00023,0.0426 ± 0.0012,0.0473 ± 0.00079,0.047 ± 0.0013,0.0492 ± 0.00091,0.0493 ± 0.0005,0.051 ± 0.00093,0.0633 ± 0.0063,0.0536 ± 0.0014
